PubChem BioAssay AID1578 (Sanford-Burnham Center for Chemical Genomics, 2009)
“And” between values parts separate entries of the source, which are not always exact repeats. Identical values can stand only once. Out of some 290,000 compounds screened, about 3,000 (1%) were called active. This is one part of a sample in which actives are shown more often than they occur. No stated cut-off is given here; in the data, active means inhibition mostly above about 36% (no sharp cut-off); inactive means mostly below about 34%.

Experiment: NOD1 signaling inhibitors, primary screen, cell-based, luminescence, uHTS (AID 1578);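 further: HEK-293T reporter cells stimulated with the NOD1 agonist gamma-tri-DAP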
Settings: NOD1-driven NF-kB luciferase reporter cells, at 4 µM, stronger effect = higher value

inhibition, active:
CCOC(=O)C1=C(C)n2c(s/c(=C/c3cccc([N+](=O)[O-])c3)c2=O)=NC1c1ccc(O)c(OC)c1 (stereo unspecified) 95.3%, O=C(Nc1ccc(N2CCOCC2)cc1)c1cnccn1 52.9%, CS(=O)(=O)c1sc(C#N)c2c1C(=O)CC(c1ccccc1)C2 (stereo unspecified) 43.9%, COCc1cc(N2CCOCC2)nc(SCc2ccc(Cl)cc2)n1 52.1%, Cc1nc2cc(-c3ccccc3)sc2c(=O)n1N 95.4%, O=[N+]([O-])c1ccc(N=Nc2ncc[nH]2)cc1 74.2%, CC(C)(C)c1cnnn1-c1ccc(C(=O)CCl)cc1 77.3%, CC(C)(Cc1ccc(O)cc1)NC(=O)SCc1ccccc1 72.6%, COC(=O)Cc1ccc(NC(=O)c2ccc(C(C)(C)C)cc2)cc1 88.2%, Oc1[nH]c(N=C2N=c3ccccc3=N2)c2ccccc12 42.6%

inhibition, inactive:
CN(C)CCNC(=O)c1c(CSc2ccccc2)noc1C(=O)NCc1ccccc1 -3.7%, O=C(COC(=O)/C=C/C(=O)N1CCN(c2ccccc2)CC1)NCc1ccc(F)cc1 -5.2%, COc1ccc(/C=C(\C#N)C(=O)NC(C)c2ccccc2)cc1O (stereo unspecified) -1.1%, CCN1CCN(CC(=O)Nc2ccc(C)cc2C)C(=O)C1=O 29.5%, NC(=S)NN=C1c2cc(S(=O)(=O)N3CCOCC3)ccc2-c2ccc(S(=O)(=O)N3CCOCC3)cc21 -20.4%, COc1ccc(CC(=O)Nc2ccc(OC)nc2)cc1 -29.9%, C=CCN1C(=O)N/C(=C/c2ccc(C)o2)C1=O -35.1%, Cc1nc2ccccn2c1C(=O)N=Nc1c(O)[nH]c2ccccc12 11.6%, COc1ccc(Nc2ncnc3ccc([N+](=O)[O-])cc23)c(OC)c1 7%, CCN1CCN(Cc2ccc(NC(=O)c3ccc(C)c(NC(=O)N4CCNC4=O)c3)cc2C(F)(F)F)CC1 -7.6% and 18%, Clc1ccc(-c2nc3n(n2)Cc2ccccc2-3)cc1 -7.2%, Cc1ccc(-n2[nH]c(C)c(/C=N/NC(=O)c3ccc([N+](=O)[O-])cc3)c2=O)c(C)c1 -20.9%, COc1cc(C(=O)OCC(=O)Nc2cc(C)on2)ccc1OCc1ccccc1Cl -69.5%, COc1cc(NC(=O)c2ccc([N+](=O)[O-])o2)ccc1NC(=O)c1cccs1 9.1%, CC1Cc2ccccc2N1CC(=O)NC(=O)NCc1ccco1 (stereo unspecified) -5.2%, COc1ccc(COc2cc(-c3cccc(OC)c3)nc3ccc(NC(=O)c4ccccc4)cc23)cc1 48.6%, Cc1ccc(C2=NN(C3=NN=C(N)Cc4ncnn43)C(O)(C(F)(F)F)C2)cc1 (stereo unspecified) -15.4%, CC1CCc2cc(F)ccc2N1C(=O)CCC(=O)O (stereo unspecified) -29.7%, O=C(/C=C/c1ccc(OC(F)F)cc1)Nc1cccc(S(=O)(=O)NC2=NCCCCC2)c1 -43.6%, O=C(Nc1cccc(-c2cnc3ccccc3n2)c1)c1ccccc1 -0.8%, COC(=O)c1ccc(CN2C(=O)NC3(CCC(C)CC3)C2=O)cc1 (stereo unspecified) -51.8%, O=C(CN1CC(c2ccccc2)CC1=O)Nc1ccc2c(c1)OCO2 (stereo unspecified) -14%, Cc1ccccc1Cn1c(C)nc2ccc([N+](=O)[O-])cc2c1=O -19.5%, COc1ccc2cc(CO)c(Cl)nc2c1 -28.1%, NC(=O)COC(=O)c1ccc(NS(=O)(=O)c2ccc3c(c2)OCCO3)cc1 -9.9%, Cc1ccc(C(=O)NC(=S)N2CCN(C)CC2)cc1 -21.2%, COc1ccc(NC(=S)NC(NC(=O)C(C)C)C(Cl)(Cl)Cl)c([N+](=O)[O-])c1 (stereo unspecified) 11.7%, COc1cc(COc2ccc3c(C)c(CCC(=O)O)c(=O)oc3c2)cc(OC)c1OC -4.2%, COc1ccc(/C=C2/Sc3ccc(C(=O)NCCCN4CCOCC4)cc3NC2=O)cc1OC 29.5%, CC(=O)Nc1ccc(C2=NNC(=Nc3ccc(S(=O)(=O)N4CCOCC4)cc3)SC2)cc1 -12.4%, Cc1ccc(-c2cc(NC(=O)CCl)n(-c3ccccc3)n2)cc1 16%, O=C(Nc1ncc([N+](=O)[O-])s1)c1cccc([N+](=O)[O-])c1 10.4%, O=C(c1ccc(F)cc1)n1c(NCc2ccccc2)n[nH]c1=S -17.3%, CCc1oc2ccccc2c1C(=O)CCN1CCCCC1 39.5%, O=S(=O)(c1ccccc1)N1CCCc2ccccc21 8.6%, O=C(Oc1ccc(Cl)c2cccnc12)c1cccc([N+](=O)[O-])c1 -6.9%, C=C(C)CN(CC)c1nc(N)c2c(N)nc3c(c2c1C#N)CC(=O)N3C12CC3CC(CC(C3)C1)C2 -11.3%, COc1ccc(CCn2c(C)cc(C(=O)CSc3nnnn3-c3ccccc3)c2C)cc1OC -55.4%, CN1CCN(CCCNC(=O)Cn2nc(-c3ccccc3)ccc2=O)CC1 -20.1%, Cc1ccc(C(=O)CSc2nnc3c4ccccc4nc(Cc4ccccc4)n23)cc1 -10.1%, Cc1cccc(-n2cc(-c3ccccc3)c3c(NN4CCOCC4)ncnc32)c1 -8.1%, Cc1ccc(NC(=O)c2ccc(CN3CCc4ccccc4C3)cc2)cc1 42.4%, O=C1CC(Cc2ccc(Br)cc2)C(=O)N1c1ccccc1 (stereo unspecified) -19.8%, CS(=O)(=O)c1nc2ccccc2n1Cc1ccccc1 13.9%, CC1=CC(C)(C)N(C(=O)CN2C(=O)c3ccccc3C2=O)c2ccccc21 -18.1%, CC(Sc1nc(-c2ccccc2)cc(C(F)(F)F)n1)C(=O)N1CCCC1 (stereo unspecified) -30.7%, COc1ccc(C(=O)N/C(=C\c2cccs2)C(=O)N2CCN(C)CC2)cc1OC -14.2%, CCOc1ccc(NC(=O)CS(=O)CC(=O)N(CC(=O)NC(C)(C)C)C2CCCC2)cc1 (stereo unspecified) -23.1%, Cc1nnc(NC(=O)c2c(F)c(F)c(F)c(F)c2F)s1 -22.9%, COc1cccc(C(=O)Nc2ccc(S(=O)(=O)Nc3nccc(C)n3)cc2)c1 -16.6%, CCc1nnc(NC(=O)c2ccc(NC(=O)C(C)C)cc2)s1 -39.9%
